Data as given in PubChem BioAssay (NCI).
The panel holds about 83,000 compounds, 20% with a hit somewhere; the sample as a whole holds those more often.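 Treatment: one concentration, 48 hours, 96-well format. Scoring: percent growth, with anything below 10 considered active.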 Activity calls are given as the source filed them.

Legend:
Assay in all cases: NCI-60 one-dose screen, 48 h (100 = growth as untreated, 0 = no growth, -100 = all killed)
Conditions in all cases: 10 µM unless noted
T-47D breast = test system: T-47D breast
BT-549 breast = test system: BT-549 breast
MDA-MB-435 melanoma = test system: MDA-MB-435 melanoma
SW-620 colon = test system: SW-620 colon
MCF7 breast = test system: MCF7 breast
HCT-116 colon = test system: HCT-116 colon
HCC-2998 colon = test system: HCC-2998 colon
KM12 colon = test system: KM12 colon

Measured: growth

O=C(CSc1nnc(-c2ccc3nc(-c4ccccc4)[nH]c3c2)o1)Nc1ccc(C(=O)/C=C/c2ccccc2)cc1
inactive: T-47D breast 98.6% | BT-549 breast 96.8% | MDA-MB-435 melanoma 101% | SW-620 colon 116% | MCF7 breast 87.6% | HCT-116 colon 97% | HCC-2998 colon 106% | KM12 colon 110%

COc1c(N2CC3CCCNC3C2)c(F)cc2c(=O)c(C(=O)N/N=C/c3ccc(F)cc3)cn(C3CC3)c12 (stereo not drawn)
inactive: T-47D breast 96.1% | BT-549 breast 84.8% | MDA-MB-435 melanoma 91% | SW-620 colon 99.5% | MCF7 breast 75.9% | HCT-116 colon 67.9% | HCC-2998 colon 97.3% | KM12 colon 104%

COc1ccc2c(c1)c(CC(=O)[Se]CC#N)c(C)n2C(=O)c1ccc(Cl)cc1
active: SW-620 colon -32.7% | HCT-116 colon -46.7% | HCC-2998 colon -4.68% | KM12 colon -5.24%
inactive: T-47D breast 22.4% | BT-549 breast 75.9% | MDA-MB-435 melanoma 26.5% | MCF7 breast 17.3%

O=c1[nH]c(Sc2sc3ccc(Cl)cc3c2CBr)nc(=S)[nH]1
active: T-47D breast -0.0992%
inactive: BT-549 breast 48.5% | MDA-MB-435 melanoma 15.1% | SW-620 colon 40.4% | MCF7 breast 15.2% | HCT-116 colon 38.6% | HCC-2998 colon 48.5% | KM12 colon 12.8%

COc1cc2nc(Cl)nc(Nc3cccc(C4=Nc5c(N)nc(N)nc5NC(c5ccc6c(c5)OCO6)C4)c3)c2cc1OC (stereo not drawn)
inactive: T-47D breast 68.9% | BT-549 breast 76.8% | MDA-MB-435 melanoma 88.5% | SW-620 colon 76.9% | MCF7 breast 54% | HCT-116 colon 55.3% | HCC-2998 colon 74.6% | KM12 colon 46.8%

O=[N+]([O-])c1cc(/C=N/Nc2nc(N/N=C/c3ccc(Cl)c([N+](=O)[O-])c3)nc(N3CCCCC3)n2)ccc1Cl
inactive: T-47D breast 48.2% | BT-549 breast 97.9% | MDA-MB-435 melanoma 92.3% | SW-620 colon 63.7% | HCT-116 colon 22% | HCC-2998 colon 67.4%
active: MCF7 breast 0.909% | KM12 colon 5.45%

O=C(O)c1ccc(-n2cc(CNc3cc(F)c(F)c(F)c3)c(-c3ccc(F)cc3)n2)cc1
inactive: T-47D breast 85.5% | BT-549 breast 107% | MDA-MB-435 melanoma 96.1% | SW-620 colon 103% | MCF7 breast 58.3% | HCT-116 colon 88.5% | HCC-2998 colon 102% | KM12 colon 92.9%

COc1ccc2[nH]cc(/C=N/Nc3nc4ccccc4s3)c2c1
active: T-47D breast 2.18%
inactive: BT-549 breast 58.7% | MDA-MB-435 melanoma 66.2% | SW-620 colon 74.7% | MCF7 breast 22.5% | HCT-116 colon 46.8% | HCC-2998 colon 41% | KM12 colon 13.6%

N#Cc1cccc(CN2CCC3=C(C2)C(=O)N(Cc2ccc(Cl)cc2)C2=NCCCN23)c1
inactive: T-47D breast 21.2% | BT-549 breast 64% | MDA-MB-435 melanoma 20.3% | SW-620 colon 36.1% | MCF7 breast 14.2% | HCT-116 colon 22.5% | HCC-2998 colon 24.5% | KM12 colon 38.8%

O=C(Cn1cc[n+](CC(=O)c2ccc(-c3ccccc3)cc2)c1)Nc1cccc2cccnc12
inactive: T-47D breast 40.4% | BT-549 breast 57.4% | MDA-MB-435 melanoma 79.3% | SW-620 colon 85% | MCF7 breast 51.4% | HCT-116 colon 72.4% | HCC-2998 colon 51.7% | KM12 colon 31.6%

CCOc1ccccc1NC1=C(Cl)C(=O)c2nc(C)ccc2C1=O
active: T-47D breast -40% | MDA-MB-435 melanoma -85.7% | SW-620 colon -66.7% | MCF7 breast -59.7% | HCT-116 colon -79.4%
inactive: BT-549 breast 44.4% | HCC-2998 colon 20.3% | KM12 colon 60.8%

Cn1cc(-c2nc(N)nnc2-c2c[nH]c3ccccc23)c2cc(Br)ccc21
inactive: T-47D breast 31.2% | BT-549 breast 32.9% | SW-620 colon 18.2% | MCF7 breast 18.1% | HCT-116 colon 20.3% | HCC-2998 colon 57.6% | KM12 colon 18.1%
active: MDA-MB-435 melanoma -37.6%

CCCCc1nc(/C=N/Nc2nc(Nc3ccccc3)nc(Nc3ccc(S(N)(=O)=O)cc3)n2)c(Cl)[nH]1
inactive: T-47D breast 14.9% | BT-549 breast 47.9% | MDA-MB-435 melanoma 90.3% | SW-620 colon 75.1% | MCF7 breast 46.8% | HCT-116 colon 90% | HCC-2998 colon 70.4% | KM12 colon 103%

CCOc1ccc(NC2=C(Cl)C(=O)c3nc(C)ccc3C2=O)cc1
active: T-47D breast -43.8% | MDA-MB-435 melanoma -83.7% | SW-620 colon -55.3% | MCF7 breast -67% | HCT-116 colon -83.6% | HCC-2998 colon -55.7%
inactive: BT-549 breast 46.5% | KM12 colon 57.4%

COc1cccc(O)c1/C=C(/C)c1ccc2c(OC)cccc2[o+]1
inactive: T-47D breast 106% | BT-549 breast 95.7% | MDA-MB-435 melanoma 86.7% | SW-620 colon 96.7% | MCF7 breast 93.8% | HCT-116 colon 101% | HCC-2998 colon 110% | KM12 colon 101%

NC(N)=Nc1ccc(Oc2cccc(Nc3ccc(Br)c(C(F)(F)F)c3)c2)cc1
inactive: T-47D breast 22.4% | BT-549 breast 42.7%
active: MDA-MB-435 melanoma 8.6% | SW-620 colon -31% | MCF7 breast -1.08% | HCT-116 colon -25% | HCC-2998 colon -28.1% | KM12 colon -27.2%

O=S(=O)(NCCNc1nccc(-n2cnc3ccccc32)n1)c1ccc(C(F)(F)F)cc1
inactive: T-47D breast 22.3% | BT-549 breast 53.1% | MDA-MB-435 melanoma 64.4% | SW-620 colon 83.5% | MCF7 breast 34.9% | HCT-116 colon 40.1% | HCC-2998 colon 80.5% | KM12 colon 58.7%

CN(C)CCNC(=O)c1ccc(-c2nc3ccc4[nH]ncc4c3c3c2COCC3)cc1
inactive: KM12 colon 16.4%
active: T-47D breast -7.62% | BT-549 breast -16.2% | MDA-MB-435 melanoma 3.65% | SW-620 colon 3.1% | MCF7 breast 0.287% | HCT-116 colon 2.59% | HCC-2998 colon -20.8%

NC(N)=Nc1ccc(Oc2cccc(NC(N)=Nc3ccc(I)cc3F)c2)cc1
inactive: T-47D breast 75.3% | BT-549 breast 87.6% | MDA-MB-435 melanoma 85% | SW-620 colon 89.5% | MCF7 breast 63.3% | HCT-116 colon 90.5% | HCC-2998 colon 102% | KM12 colon 79.3%

Oc1ccc(CSc2nnc(-c3ccc(Cl)cc3)n2-c2ccccc2)c2cccnc12
active: MCF7 breast 9.16%
inactive: T-47D breast 48.9% | BT-549 breast 35.7% | MDA-MB-435 melanoma 17.1% | SW-620 colon 23.9% | HCT-116 colon 13.3% | HCC-2998 colon 32.8% | KM12 colon 21.3%

Cc1cc(C(NC(=O)CCCCCNc2cccc3c2C(=O)N(C2CCC(=O)NC2=O)C3=O)c2ccc3c(c2)OC(F)(F)O3)c(O)c2ncccc12 (stereo not drawn)
inactive: T-47D breast 67.6% | BT-549 breast 36.6% | MDA-MB-435 melanoma 27.8% | SW-620 colon 40.2% | MCF7 breast 29.5% | HCT-116 colon 27.8% | HCC-2998 colon 79.2% | KM12 colon 39.9%

N#Cc1cnc2ccc(-c3cnc4[nH]ncc4c3)cc2c1N1CCc2cc(F)c(Cl)cc21
active: T-47D breast -2.57% | MDA-MB-435 melanoma -10.2% | MCF7 breast -2.16% | HCT-116 colon 8.48% | HCC-2998 colon -11.8%
inactive: BT-549 breast 20.1% | SW-620 colon 17.9% | KM12 colon 14%

N#Cc1c(Nc2ccccc2)nn2c(-c3ccc([N+](=O)[O-])cc3)ccnc12
inactive: T-47D breast 110% | BT-549 breast 99.5% | MDA-MB-435 melanoma 97.4% | SW-620 colon 103% | MCF7 breast 93.2% | HCT-116 colon 99.3% | HCC-2998 colon 106% | KM12 colon 102%

C#Cc1nc(/C=C/C(=O)c2nccn2C)cs1
active: T-47D breast -23.4% | BT-549 breast -59.1% | MDA-MB-435 melanoma 1.27% | SW-620 colon -24.9% | MCF7 breast -30% | HCT-116 colon -48.8% | HCC-2998 colon -83.1% | KM12 colon -43.5%

COc1cc(OC)c(/C=C/S(=O)(=O)Cc2ccc(OC)c(NCC(=O)NO)c2)c(OC)c1
active: MDA-MB-435 melanoma -8.04% | HCT-116 colon 3.2% | KM12 colon 4.53%
inactive: T-47D breast 74.3% | BT-549 breast 11.6% | SW-620 colon 28.3% | MCF7 breast 11% | HCC-2998 colon 14.2%

CCO/C=N/C1=C(C#N)C(c2ccc(Cl)cc2)c2sc3c(CC)cccc3c2O1 (stereo not drawn)
inactive: T-47D breast 26.9% | BT-549 breast 59.6% | SW-620 colon 32.3% | MCF7 breast 16.2% | HCT-116 colon 23.1% | HCC-2998 colon 23.6% | KM12 colon 15.3%
active: MDA-MB-435 melanoma -43.2%

O=C(NCCn1ccnc1)c1ccc(-c2nc3ccc4[nH]ncc4c3c3c2CCCC3)cc1
active: MDA-MB-435 melanoma -1.93%
inactive: T-47D breast 56% | BT-549 breast 44.2% | SW-620 colon 57.4% | MCF7 breast 20.5% | HCT-116 colon 37% | HCC-2998 colon 81.6% | KM12 colon 26%

O=S(=O)(NCCCNc1nccc(-n2cnc3ccccc32)n1)c1ccc(C(F)(F)F)cc1
inactive: T-47D breast 44.7% | BT-549 breast 88.2% | MDA-MB-435 melanoma 93.4% | SW-620 colon 106% | MCF7 breast 83.4% | HCT-116 colon 75.9% | HCC-2998 colon 112% | KM12 colon 79.8%

NS(=O)(=O)c1ccc(Nc2nc(N/N=C/c3ccc(Cl)cc3)nc(Nc3ccccc3)n2)cc1
inactive: T-47D breast 44.8% | BT-549 breast 74.9% | MDA-MB-435 melanoma 57.7% | SW-620 colon 101% | MCF7 breast 38.7% | HCT-116 colon 44.3% | HCC-2998 colon 76.4% | KM12 colon 63.3%

Cc1ccc(-n2cc(/C=N/NC(=O)c3nc(N)n[nH]3)c(-c3ccc(S(C)(=O)=O)cc3)n2)cc1
inactive: T-47D breast 97.5% | BT-549 breast 101% | MDA-MB-435 melanoma 87.9% | SW-620 colon 93.3% | MCF7 breast 94.2% | HCT-116 colon 104% | HCC-2998 colon 115% | KM12 colon 105%

COc1cc(-c2nc(SCCC(C)C)nc(NNC(=O)c3ccncc3)c2C#N)cc(OC)c1OC
inactive: T-47D breast 43% | BT-549 breast 104% | MDA-MB-435 melanoma 90.1% | SW-620 colon 110% | MCF7 breast 74.7% | HCT-116 colon 84.5% | HCC-2998 colon 92.1% | KM12 colon 86.5%
